Inconclusive results are not listed. Activity calls are given as the source filed them. Unless noted, calls come from the whole dose curve.
What was measured:
[1] = biological target: Androgen receptor (Homo sapiens) (UniProt P10275); assay: qHTS assay for small molecule agonists of androgen receptor signaling (AID 588515; active = well fitted curve in the direction sought with a large enough effect in the signal ratio, with a control signal flat; the % refers to the signal ratio; note: % is set by controls: 0 for no effect and ±100 for the full control effect); settings: AR-UAS-bla HEK293, beta-lactamase ratio, agonist 16 h; activation: stronger effect = higher value
In short: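 EC50 and efficacy came from Hill fits of titrations (up to 92 uM) normalized to 30 nM R1881 as 100% and DMSO as 0%. Compound exposure was 16 h at 37 C on AR-UAS-bla HEK293 cells, with a 405/460/530 nm CCF4 fluorescence read.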

[2] = biological target: Androgen receptor (Homo sapiens) (UniProt P10275); assay: qHTS assay for small molecule antagonists of androgen receptor signaling (AID 588516; active = well fitted curve in the direction sought with a large enough effect in the signal ratio, with a control signal flat, not every such curve was filed as active; the % refers to the signal ratio; note: % is set by controls: 0 for no effect and ±100 for the full control effect)
In short: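 Cells were plated and incubated 5 h, compounds added in titration, then R1881 (10 nM final) as agonist. After 16 h at 37 C, CCF4 substrate was loaded for 2 h at room temperature and fluorescence measured.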

[3] = biological target: Bile acid receptor (Homo sapiens) (UniProt Q96RI1); assay: qHTS assay for small molecule antagonists of farnesoid X receptor signaling (AID 588526); note: % is set by controls: 0 for no effect and ±100 for the full control effect
In short: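 Concentration-response titrations were fitted to the Hill equation for half-maximal inhibition and maximal response, with data normalised to 50 uM chenodeoxycholic acid and DMSO control wells. Cells: FXR-UAS-bla HEK293T, dialyzed FBS.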

[4] = biological target: Glucocorticoid receptor (Homo sapiens) (UniProt P04150); assay: qHTS assay for small molecule agonists of glucocorticoid receptor signaling (AID 588532; active = well fitted curve in the direction sought with a large enough effect in the signal ratio, with a control signal flat; the % refers to the signal ratio;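 note: 100% = dexamethasone at 0.1 µM and 0% = DMSO only wells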); settings: HeLa MMTV-bla, beta-lactamase ratio, agonist, 18 h; stronger effect = higher value; percent of dexamethasone control, DMSO zero
In short: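 Titration series, up to 92 uM, applied to GRE-bla HeLa cells for 18 h at 37 C. Detection by CCF4 FRET substrate after 2 h at RT.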

[5] = biological target: Glucocorticoid receptor (Homo sapiens) (UniProt P04150); assay: qHTS assay for small molecule antagonists of glucocorticoid receptor signaling (AID 588533; active = well fitted inhibition curve with a large enough effect in the signal ratio, with a control signal flat, not every such curve was filed as active; the % refers to the signal ratio;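 note: cells stimulated with 2 nM dexamethasone as agonist; % is set by controls: 0 for no effect and ±100 for the full control effect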)
In short: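 Antagonist-mode qHTS: compound titrations added to GRE-bla HeLa cells, then dexamethasone 2 nM final; 18 h, 37 C. CCF4 FRET fluorescence normalized to dexamethasone and DMSO; IC50 from Hill fit.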

[6] = biological target: Peroxisome proliferator-activated receptor delta (Homo sapiens) (UniProt Q03181); assay: qHTS assay for small molecule antagonists of peroxisome proliferator-activated receptor delta signaling (AID 588535; active = well fitted inhibition curve with a large enough effect in the signal ratio, with a control signal flat, not every such curve was filed as active; the % refers to the signal ratio)
In short: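 GeneBLAzer PPAR-delta-UAS-bla HEK293T cells in medium with 2% charcoal/dextran FBS were preincubated 5 hrs at 37 C, then given compounds, incubated 18 hrs at 37 C, and read by CCF4 beta-lactamase fluorescence; IC50 from Hill fits.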

[7] = biological target: Peroxisome proliferator-activated receptor gamma (Homo sapiens) (UniProt P37231); assay: qHTS assay for small molecule agonists of peroxisome proliferator-activated receptor gamma signaling (AID 588536; active = well fitted curve in the direction sought with a large enough effect in the signal ratio, with a control signal flat, not every such curve was filed as active; the % refers to the signal ratio;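 note: 0% = DMSO basal wells and 100% = rosiglitazone at 2 µM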)
In short: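 GeneBLAzer PPAR-gamma-UAS-bla HEK293 cells in 1% charcoal/dextran-treated FBS medium were treated 16 h at 37 C with compounds. Beta-lactamase activity was read by CCF4 ratio (460/530 nm). Response was normalized to 2 uM rosiglitazone (100%) and DMSO, then Hill-fitted for EC50 and efficacy.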

[8] = biological target: Peroxisome proliferator-activated receptor gamma (Homo sapiens) (UniProt P37231); assay: qHTS assay for small molecule antagonists of peroxisome proliferator-activated receptor gamma signaling (AID 588537; active = well fitted inhibition curve with a large enough effect in the signal ratio, with a control signal flat, not every such curve was filed as active; the % refers to the signal ratio;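 note: reporter cells co-stimulated with 50 nM rosiglitazone agonist during compound treatment; % of control where 0% means no effect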)
In short: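 PPAR-gamma-UAS-bla HEK293 cells (3000/well, 1% charcoal/dextran-stripped FBS) were preincubated 6-6.5 h at 37 C, given titrated compounds, then stimulated with 50 nM rosiglitazone for 16 h. Beta-lactamase activity was read with CCF4 dye; IC50 came from Hill fits.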

[9] = qHTS assay for small molecule agonists of the antioxidant response element (ARE) signaling pathway (AID 651741; active = well fitted activation curve with a large enough effect in the signal ratio; the % refers to the signal ratio; note: % of control where 0% means no effect)
In short: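 ARE-bla HepG2 cells (beta-lactamase reporter under ARE control) were plated at 2,000 cells/well, preincubated 5 h at 37 C/5% CO2, then treated with DMSO-dissolved compounds for 16 h at 37 C; LiveBLAzer B/G FRET substrate added, fluorescence read after 2 h at room temperature.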

[10] = biological target: Cytochrome P450 3A4 (Homo sapiens) (UniProt P08684); assay: qHTS Assay for Activators of Cytochrome P450 3A4 (AID 885; active = well fitted curve in the direction sought with a large enough effect; an effect the other way counts as inactive or inconclusive; note: nearly all actives have a fitted effect of over 65% in size)
In short: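 Human CYP3A4 (20 nM) with Luciferin-PPXE at 25 uM (its KM) in 200 mM KPO4; 10 min compound preincubation, then NADPH regeneration and 60 min reaction at RT. Luciferin read by luminescence; normalized to 57 uM ketoconazole full inhibition.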

[11] = biological target: DNA dC->dU-editing enzyme APOBEC-3G (Homo sapiens) (UniProt Q9HC16); assay: qHTS for inhibitors of Vif-A3G interactions: Validation (AID 588379; active = well fitted curve in the direction sought with a large enough effect; an effect the other way counts as inactive or inconclusive; note: 0% is about no effect)
In short: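 HeLa cells stably expressing Vif and A3G-eYFP, 700 cells/well, incubated overnight at 37 deg C, then exposed to compound overnight at 37 deg C. Inhibition of Vif-mediated degradation read as increased yellow fluorescence (Ex 488/Em 500-530) by laser-scanning cytometry.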

[12] = qHTS assay for small molecule activators of the nuclear factor-kappa B (NF-kB) signaling pathway (AID 651749; active = well fitted activation curve with a large enough effect in the signal ratio; the % refers to the signal ratio; note: series mostly up to about 77 µM; % of control where 0% means no effect); settings: NF-kB-bla ME-180 cells, beta-lactamase FRET ratio, 16 h; activation: stronger effect = higher value
In short: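 ME-180 cells stably carrying a beta-lactamase reporter under an NF-kB response element were exposed to compound or DMSO vehicle for 16 hr at 37C, 5% CO2. Pathway activation was read by FRET, since reporter expression disrupts FRET.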

[13] = biological target: Cytochrome P450 3A4 (Homo sapiens) (UniProt P08684); assay: qHTS Assay for Inhibitors and Substrates of Cytochrome P450 3A4 (AID 884; active = well fitted curve in the direction sought with a large enough effect; an effect the other way counts as inactive or inconclusive; note: nearly all actives have a fitted effect of over 50% in size; note: potency is the fitted concentration of half-maximal effect)
In short: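 20 nM human CYP3A4 with 25 uM Luciferin-PPXE (at KM) in 200 mM KPO4, preincubated 10 min with compound; NADPH regeneration started a 60 min RT reaction. Luciferin detected by luminescence, normalized to 57 uM ketoconazole as full inhibition.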

Chain of Glucocorticoid receptor (Homo sapiens) (P04150 whole entry, looked up): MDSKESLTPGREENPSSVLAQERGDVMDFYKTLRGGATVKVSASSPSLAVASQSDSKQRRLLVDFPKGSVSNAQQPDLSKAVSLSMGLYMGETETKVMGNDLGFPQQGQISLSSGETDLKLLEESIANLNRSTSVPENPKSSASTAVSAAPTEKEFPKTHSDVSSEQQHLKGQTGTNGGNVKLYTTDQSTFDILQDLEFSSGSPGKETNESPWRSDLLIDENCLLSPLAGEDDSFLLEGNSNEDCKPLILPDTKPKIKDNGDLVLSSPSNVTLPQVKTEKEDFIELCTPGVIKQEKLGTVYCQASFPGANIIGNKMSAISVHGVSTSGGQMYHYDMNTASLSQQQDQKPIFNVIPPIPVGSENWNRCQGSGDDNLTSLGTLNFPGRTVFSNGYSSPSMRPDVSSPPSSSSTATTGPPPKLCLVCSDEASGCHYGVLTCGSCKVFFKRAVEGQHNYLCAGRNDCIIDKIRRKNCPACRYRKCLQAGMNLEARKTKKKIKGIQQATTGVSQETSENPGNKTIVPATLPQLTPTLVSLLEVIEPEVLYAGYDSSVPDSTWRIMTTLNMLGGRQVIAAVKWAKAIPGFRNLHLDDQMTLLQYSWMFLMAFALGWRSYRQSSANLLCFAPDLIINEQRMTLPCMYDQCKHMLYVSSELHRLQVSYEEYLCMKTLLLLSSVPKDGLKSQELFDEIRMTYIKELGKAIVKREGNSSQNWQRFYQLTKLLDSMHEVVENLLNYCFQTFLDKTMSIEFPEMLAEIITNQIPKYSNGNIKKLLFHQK
Chain of Peroxisome proliferator-activated receptor delta (Homo sapiens) (Q03181 whole entry, looked up): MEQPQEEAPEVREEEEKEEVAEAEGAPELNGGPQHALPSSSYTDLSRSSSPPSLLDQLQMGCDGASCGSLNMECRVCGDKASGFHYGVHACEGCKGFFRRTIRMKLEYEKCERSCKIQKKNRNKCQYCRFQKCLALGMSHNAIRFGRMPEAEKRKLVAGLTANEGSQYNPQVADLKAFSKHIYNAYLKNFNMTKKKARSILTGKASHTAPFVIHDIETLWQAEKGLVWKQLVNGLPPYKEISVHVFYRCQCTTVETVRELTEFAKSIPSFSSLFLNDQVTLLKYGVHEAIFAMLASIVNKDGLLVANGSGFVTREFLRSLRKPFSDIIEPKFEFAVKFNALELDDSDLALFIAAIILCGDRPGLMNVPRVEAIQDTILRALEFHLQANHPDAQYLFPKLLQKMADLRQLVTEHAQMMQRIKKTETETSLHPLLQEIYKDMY
Chain of DNA dC->dU-editing enzyme APOBEC-3G (Homo sapiens) (Q9HC16 whole entry, looked up): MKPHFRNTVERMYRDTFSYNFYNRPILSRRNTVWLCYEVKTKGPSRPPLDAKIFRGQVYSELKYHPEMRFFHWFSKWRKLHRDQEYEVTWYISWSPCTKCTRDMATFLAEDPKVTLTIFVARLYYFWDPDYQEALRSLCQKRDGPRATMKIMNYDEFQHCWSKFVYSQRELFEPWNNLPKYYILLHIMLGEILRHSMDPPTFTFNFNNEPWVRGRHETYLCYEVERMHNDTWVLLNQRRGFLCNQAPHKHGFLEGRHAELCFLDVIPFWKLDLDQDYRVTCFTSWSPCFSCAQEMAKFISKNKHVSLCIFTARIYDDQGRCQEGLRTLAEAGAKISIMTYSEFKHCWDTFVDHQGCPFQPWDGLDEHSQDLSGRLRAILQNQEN
Chain of Peroxisome proliferator-activated receptor gamma (Homo sapiens) (P37231 whole entry, looked up): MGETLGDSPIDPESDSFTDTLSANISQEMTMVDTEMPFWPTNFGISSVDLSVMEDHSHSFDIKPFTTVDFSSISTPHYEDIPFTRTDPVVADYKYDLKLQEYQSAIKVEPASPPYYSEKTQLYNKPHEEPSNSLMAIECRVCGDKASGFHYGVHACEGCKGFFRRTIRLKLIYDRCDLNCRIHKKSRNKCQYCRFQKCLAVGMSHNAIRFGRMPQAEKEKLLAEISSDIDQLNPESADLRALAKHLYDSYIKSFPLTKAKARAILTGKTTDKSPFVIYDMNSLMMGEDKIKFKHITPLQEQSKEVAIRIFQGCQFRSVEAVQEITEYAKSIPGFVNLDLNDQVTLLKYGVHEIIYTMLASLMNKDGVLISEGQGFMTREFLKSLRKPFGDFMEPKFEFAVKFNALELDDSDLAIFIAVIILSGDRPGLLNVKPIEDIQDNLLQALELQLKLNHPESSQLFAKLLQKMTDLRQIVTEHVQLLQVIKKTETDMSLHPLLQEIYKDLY
Chain of Androgen receptor (Homo sapiens) (P10275 whole entry, looked up): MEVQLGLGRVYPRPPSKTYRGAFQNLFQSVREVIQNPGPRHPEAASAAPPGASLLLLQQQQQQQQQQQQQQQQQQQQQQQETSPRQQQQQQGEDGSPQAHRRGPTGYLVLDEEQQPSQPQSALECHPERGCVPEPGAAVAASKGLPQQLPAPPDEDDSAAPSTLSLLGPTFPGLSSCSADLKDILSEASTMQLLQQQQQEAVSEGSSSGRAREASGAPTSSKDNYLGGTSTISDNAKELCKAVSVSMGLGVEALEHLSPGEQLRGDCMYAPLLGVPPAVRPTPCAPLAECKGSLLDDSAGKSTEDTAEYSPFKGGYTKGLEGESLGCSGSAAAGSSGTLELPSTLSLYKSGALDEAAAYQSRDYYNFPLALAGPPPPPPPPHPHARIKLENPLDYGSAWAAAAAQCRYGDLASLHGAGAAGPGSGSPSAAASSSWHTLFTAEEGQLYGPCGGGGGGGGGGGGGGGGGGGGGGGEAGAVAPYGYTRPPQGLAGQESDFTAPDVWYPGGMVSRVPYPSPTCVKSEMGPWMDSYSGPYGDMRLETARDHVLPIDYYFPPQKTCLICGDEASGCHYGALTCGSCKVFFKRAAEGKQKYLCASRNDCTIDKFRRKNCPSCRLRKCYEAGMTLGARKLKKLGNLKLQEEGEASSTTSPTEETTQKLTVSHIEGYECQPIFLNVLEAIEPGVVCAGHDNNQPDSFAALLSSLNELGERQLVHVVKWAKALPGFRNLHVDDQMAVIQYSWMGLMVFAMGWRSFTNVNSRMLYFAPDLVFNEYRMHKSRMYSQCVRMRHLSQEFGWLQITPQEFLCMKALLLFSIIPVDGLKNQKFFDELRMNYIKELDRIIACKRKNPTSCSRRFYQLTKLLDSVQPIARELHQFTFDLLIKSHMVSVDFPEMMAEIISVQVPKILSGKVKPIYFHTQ
Chain of Bile acid receptor (Homo sapiens) (Q96RI1 whole entry, looked up): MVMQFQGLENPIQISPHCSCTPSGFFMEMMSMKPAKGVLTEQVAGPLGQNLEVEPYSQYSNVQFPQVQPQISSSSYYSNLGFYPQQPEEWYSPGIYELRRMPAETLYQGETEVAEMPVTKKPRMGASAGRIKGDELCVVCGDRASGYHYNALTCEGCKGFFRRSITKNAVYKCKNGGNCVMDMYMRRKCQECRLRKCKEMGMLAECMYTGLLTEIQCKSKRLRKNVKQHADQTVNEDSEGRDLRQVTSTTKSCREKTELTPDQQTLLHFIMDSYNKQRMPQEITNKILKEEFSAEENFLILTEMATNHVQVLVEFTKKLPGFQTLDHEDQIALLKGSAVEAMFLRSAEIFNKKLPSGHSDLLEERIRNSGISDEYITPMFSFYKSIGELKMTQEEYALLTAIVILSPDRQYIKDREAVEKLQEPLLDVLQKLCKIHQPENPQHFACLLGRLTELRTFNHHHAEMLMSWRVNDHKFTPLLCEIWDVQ
Chain of Cytochrome P450 3A4 (Homo sapiens) (P08684 whole entry, looked up): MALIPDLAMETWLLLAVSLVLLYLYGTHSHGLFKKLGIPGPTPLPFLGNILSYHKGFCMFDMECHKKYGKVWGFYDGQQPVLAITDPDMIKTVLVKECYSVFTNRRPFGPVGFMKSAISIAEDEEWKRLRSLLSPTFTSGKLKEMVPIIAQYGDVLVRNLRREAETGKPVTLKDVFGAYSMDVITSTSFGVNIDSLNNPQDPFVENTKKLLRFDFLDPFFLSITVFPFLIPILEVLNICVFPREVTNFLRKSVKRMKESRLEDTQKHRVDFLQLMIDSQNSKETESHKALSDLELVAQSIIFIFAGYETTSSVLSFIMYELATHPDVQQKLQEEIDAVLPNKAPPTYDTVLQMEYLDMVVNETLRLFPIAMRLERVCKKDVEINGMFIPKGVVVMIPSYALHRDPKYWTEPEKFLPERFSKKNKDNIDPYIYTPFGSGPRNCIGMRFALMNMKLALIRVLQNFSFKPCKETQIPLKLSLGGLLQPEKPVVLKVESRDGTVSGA

Cc1ccc(C(=O)c2ccccc2)cc1
inactive: activation [1] 1.33% | outcome [2] | Potency [3] | activation [4] 2.58% | Potency [5] | Potency [6] | outcome [7] | Potency [8] | Potency [9]

CC(=O)c1c(O)c(C)c(O)c2c1OC1=CC(=O)C(C(C)=O)C(=O)[C@@]12C (stereo partly specified)
inactive: Potency [10] | Potency [11]

COC(=O)c1cccc(C)c1S(=O)(=O)NC(=O)Nc1nc(OCC(F)(F)F)nc(N(C)C)n1
inactive: activation [1] 3.18% | outcome [2] | Potency [3] | activation [4] -2.8% | Potency [5] | Potency [6] | outcome [7] | Potency [8] | Potency [9] | activation [12] 0.0138%

COc1ccc(C(=O)C2C3C4COC(O4)C(=O)C3C3C=Cc4ccccc4N32)c(OC)c1 (stereo unspecified)
active: Potency [13] 31.6 µM
inactive: Potency [10] | Potency [11]

C=C(C)C(=O)OCCCCCCCCCCCCCCCC
inactive: activation [1] 10.8% | outcome [2] | Potency [3] | activation [4] 0.746% | Potency [5] | Potency [6] | outcome [7] | Potency [8] | Potency [9] | activation [12] -3.24%

CC(=O)OC1CCC2(C)C(CCC3(C)C2C(=O)C=C2C4CC(C)(C(=O)OCCN5CCCCC5)CCC4(C)CCC23C)C1(C)C (stereo unspecified)
inactive: Potency [13] | Potency [11]

CC(C)(C)C(O)/C(=C\c1ccc(Cl)cc1)n1cncn1 (stereo unspecified)
inactive: activation [1] -3.93% | outcome [2] | Potency [3] | activation [4] 0.903% | Potency [5] | Potency [6] | outcome [7] | Potency [8] | activation [12] -1.6%

COc1ccccc1CC(Cc1nc2ccccc2[nH]1)c1nc2ccccc2[nH]1 (stereo unspecified)
active: Potency [13] 1.58 µM
inactive: Potency [10] | Potency [11]

O=C(/C=C/c1ccc(OCc2ccccc2)cc1)c1cccs1
inactive: Potency [13] | Potency [11]

C[Si](Cl)(Cl)[Si](C)(Cl)Cl
inactive: activation [1] 0.564% | outcome [2] | Potency [3] | activation [4] -3.8% | Potency [5] | Potency [6] | outcome [7] | Potency [8] | Potency [9] | activation [12] -1.71%

CCC(=O)OCCc1ccccc1
inactive: Potency [3] | activation [4] -12.1% | Potency [5] | Potency [6] | outcome [7] | Potency [9]

CCCCOC(=O)c1ccccc1
inactive: activation [1] 0.383% | outcome [2] | activation [4] -8.22% | Potency [5] | Potency [6] | Potency [8] | Potency [9]

C=Cc1ccc(P(c2ccccc2)c2ccccc2)cc1
inactive: activation [1] 8.38% | outcome [2] | Potency [3] | activation [4] -2.27% | Potency [5] | Potency [6] | Potency [9] | activation [12] 0.802%

C/C=C/C=C/CCCCCCCO
inactive: Potency [3] | activation [4] -6.08% | Potency [5] | Potency [6] | Potency [9]

CCSC(=O)N(CC(C)C)CC(C)C
inactive: activation [1] 3.31% | outcome [2] | activation [4] -2.35% | Potency [6] | outcome [7] | Potency [9]

CCCC/C=C\CCCCCCCCO
inactive: activation [1] 1.62% | outcome [2] | Potency [3] | outcome [7] | Potency [8] | Potency [9] | activation [12] -0.809%

Nc1cc(Cl)nc(C(=O)O)c1Cl
inactive: activation [1] 6.83% | outcome [2] | Potency [3] | activation [4] -6.13% | Potency [5] | outcome [7] | Potency [8] | Potency [9] | activation [12] 0.121%

CC(C)c1ccc2cc(C(C)C)ccc2c1
inactive: activation [1] -3.98% | outcome [2] | activation [4] -1.13% | activation [12] -0.342%

CNc1nc(=O)n(C2CCCCC2)c(=O)n1C
inactive: activation [1] -4.83% | outcome [2] | Potency [3] | activation [4] -5.96% | Potency [5] | Potency [6] | Potency [9] | activation [12] -1.72%

NCCCCCCCCCCCC(=O)O
inactive: outcome [2] | Potency [3] | activation [4] 8.75% | Potency [5] | Potency [6] | outcome [7] | Potency [8] | Potency [9] | activation [12] -0.832%

O=C(c1ccc(Cl)cc1)c1ccc(Cl)cc1
inactive: activation [1] 19.9% | outcome [2] | Potency [6] | outcome [7] | Potency [8] | activation [12] 1.57%

c1ccc2c(c1)Cc1ccccc1-2
inactive: Potency [3] | Potency [5] | outcome [7] | Potency [8] | activation [12] -1.09%

CCCCOCC(C)OCC(C)O (stereo unspecified)
inactive: Potency [3] | Potency [6] | outcome [7] | Potency [8] | activation [12] -0.368%

CC1(C)[C@@H](C=C(Cl)Cl)[C@@H]1C(=O)OCc1cccc(Oc2ccccc2)c1
inactive: activation [1] -22.2% | outcome [2] | Potency [5]

OC1CCC(C2CCCCC2)CC1 (stereo unspecified)
inactive: Potency [3] | Potency [5] | outcome [7] | Potency [8] | Potency [9]

COC(=O)c1cccc(C(=O)OC)c1
inactive: activation [1] -4.83% | outcome [2] | Potency [6] | outcome [7] | Potency [8]

O=c1[nH]c(=O)c2[nH]cnc2[nH]1
inactive: activation [1] 2.45% | outcome [2] | activation [4] 3.26% | Potency [5] | Potency [6] | Potency [8] | Potency [9] | activation [12] -1.45%

C=C(C)C(=O)OCCOC(=O)C(=C)C
inactive: outcome [2] | activation [4] -0.861% | Potency [5] | Potency [6] | outcome [7] | Potency [8] | Potency [9]

CC(C)C(=O)OCC(C)(C)C(O)C(C)C (stereo unspecified)
inactive: Potency [3] | activation [4] -3.75% | Potency [5] | Potency [6] | outcome [7] | Potency [8] | Potency [9] | activation [12] -1.26%

From PubChem BioAssay (NCATS)
